This excerpt belongs to a sample that is enriched for hits.
Shiga toxin inh – inhibitors of Shiga toxin in Vero cells; Vero cells, Shiga toxin protein synthesis inhibition reporter; inhibition, % at 38.7 µM; 290,000 tested, 9.2% active; in the data active = inhibition mostly above about 28%, no sharp cut-off; inactive = mostly below about 43%; note: 0% is about no effect
Cycloheximide cs – affects cycloheximide protein synthesis inhibition readout, counter-screen. max response, %. 300,000 tested, 12% active. cell reporter, cycloheximide protein synthesis inhibition counterscreen; in the data active = max response mostly above about 13%, no sharp cut-off; inactive = mostly below about 14%; note: read at 38.3 µM for the half of the compounds with a filed dose; 0% is about no effect
Lassa entry inh – Lassa virus entry inhibition | Lassa virus pseudotype entry inhibition, cell reporter | Potency, µM (titrated, usually from 37.9 µM), for the others: at the top dose activity change, negative = inhibition, actives largely listed as inhibitors | 300,000 tested, 1.2% active; calls by dose curve; tested in HEK293 cells; note: potency is the fitted concentration of half-maximal effect; % is set by controls: 0 for no effect and ±100 for the full control effect; nearly all actives have a fitted effect of over 50% in size
MARV entry inh – blocks Marburg virus binding to or entry into cells. Potency, µM (titrated, usually from 37.8 µM), inactives show at the top dose activity change, negative = inhibition, hits mostly inhibitors. 300,000 tested, 1.8% active. AID 540276. Marburg virus pseudotyped entry inhibition, cell reporter; calls by dose curve; tested in HEK293 cells; note: potency is the fitted concentration of half-maximal effect; % is set by controls: 0 for no effect and ±100 for the full control effect
AMA1 RON2 block – disrupts binding of P. falciparum AMA1 to RON2; AlphaScreen AMA1-biotinylated RON2 peptide binding; Potency, µM (highest dose often 58.2 µM), inactives show at the top dose activity change, negative = inhibition, usual class: inhibitors; 360,000 tested, 0.2% active; active = well fitted inhibition curve with a large enough effect; inconclusive = small, poorly fitted or top-dose-only effect; inactive = no such curve, though single readings can be large or run the other way;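 note: potency is the fitted concentration of half-maximal effect; 0% = vehicle wells and -100% = peptide control; nearly all actives have a fitted effect of over 45% in size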
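AMA1 (3D7) with his tag at 25 nM final met compounds first, then biotinylated RON2 peptide at 25 nM; detection used donor plus acceptor beads, 10 µg/mL apiece, read by AlphaScreen after 30 min at room temperature.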
An asterisk follows results filed as active; u = inconclusive; x = not tested or not shown; + = active, no number; [ ] = dose if it differs, or a comment.

SMILES | Shiga toxin inh | Cycloheximide cs | Lassa entry inh | MARV entry inh | AMA1 RON2 block
CCC(SC1=Nc2ccccc2C2=NC(CC(C)C)C(=O)N12)C(=O)Nc1ccc2c(c1)OCO2 (stereo not given) | 40.3* | 23.0* | 16.1% | u | 10.2%
CC[C@@]12C(=O)N(c3cccc(F)c3)C(=O)N1[C@H](c1ccc(Br)cc1)[C@@H]1C(=O)N(C(C)(C)C)C(=O)[C@@H]12 | x | x | x | x | -4.7%
CCCCOC(=O)Nc1nnc(/C=C/c2ccc(OC)cc2)s1 | -7.1 | -5.4 | -6.5% | 29.8% | 6.4%
COc1ccc(NC(=O)CC2C(=O)N(c3ccccc3)C(=O)N2CCc2sccc2C)cc1 (stereo not given) | x | x | u | -28.2%[46.1 µM] | x
COc1ccc(CC(=O)Nc2ccc(/C(C)=N/NC(=O)c3ccc(OC)cc3OC)cc2)cc1 | 50.4* | 28.0* | 11.4%[46.1 µM] | -3.0%[46.1 µM] | 16.7%
CCCCc1nc2cc(C(=O)N3CCCC(OCCC)C3)ccc2o1 (stereo not given) | 103.3* | 47.5* | x | x | -8.9%
O=C(Nc1ccc(S(=O)(=O)NCc2ccco2)cc1)c1cccc(F)c1 | 37.4* | 17.7 | -0.9% | -13.1% | -6.1%
CC(C)c1ccc(/C=C2\SC(=S)N(CCC(=O)NCCCn3ccnc3)C2=O)cc1 | 104.1* | 60.6* | u | u | 9.3%
c1ccc(COc2ccc(OCCCn3cncn3)cc2)cc1 | 60.9* | 34.8* | -9.1% | u | -18.8%
CC(=O)Nc1sc(N/N=C/c2ccccc2)nc1-c1ccc(C)cc1 | 30.9 | 18.4* | 14.1% | 6.4% | 1.7%
O=C(NNC(=O)c1cc(-c2ccccc2)nn1-c1ccccc1)c1ccccc1 | 13.1 | 8.5* | 0.1% | u | 29.7%[11.6 µM]
O=C(CCN1CCCCC1)N/N=C/c1c[nH]c2ccccc12 | 28.6 | 1.9 | 18.9%[46.1 µM] | -0.4%[46.1 µM] | 10.7%
Cc1ccsc1CN(C)C(=O)CCc1nnc(COc2ccccc2)o1 | 55.8* | 34.9* | 28.2% | -4.9%[46.1 µM] | -3.5%
O=C(c1ccco1)N1CCN(Cc2c(F)cccc2Cl)CC1 | 49.7* | 38.9* | x | x | 11.1%
Nc1ccc(-c2ccc3ccccc3n2)cc1 | 71* | 25* | u | 6.3µM* | x
Cc1cc(NC(=O)c2coc(=O)c(Br)c2)ccc1C(C)C | 108.3* | 95.4* | 1.6% | u | -12.0%
CC(=O)N1CCN(c2ccc(NC(=O)c3ccc(Cl)cc3)cc2)CC1 | -11.6 | -4.2 | x | x | 4.0%
N/C(Cc1cccc2ccccc12)=N\OC(=O)c1ccccc1F | 23.2 | 22.7* | 12.5% | 28.0% | -6.4%
CC(C)c1nnc(NC(=O)CCc2ccccc2)s1 | 27.6 | 18.9* | x | x | 13.3%
COC(=O)C1=C(C)NC(=O)/C1=C\c1cc(C)n(-c2c(C)cccc2C)c1C | -10.0 | -2.1 | u | 11.6µM* | -1.5%
CC(CC1=C2C=CC=CC2N=C1)NC(N)=O (stereo not given) | x | x | x | 5.1%[46.1 µM] | x
CCCCc1ncc(CN2CCC(n3nccc3NC(=O)c3ccccc3Cl)CC2)[nH]1 | -13.6 | 3.7 | 0.6% | u | -22.3%
CCOc1ccc(NC(=O)CCn2c(=O)c3cccn3c3cccnc32)cc1 | x | x | -9.4%[46.1 µM] | x | x
CC(=O)c1ccc(OCc2cc(C(=O)N3CCC[C@H]3CO)no2)cc1 | 17.4 | 11.0 | x | x | -4.4%
CCOC(=O)c1c(N)sc(C(=O)Nc2ccccc2F)c1C | 36.8 | 36.7* | x | x | -6.4%
SMILES | Shiga toxin inh | Cycloheximide cs | Lassa entry inh | MARV entry inh | AMA1 RON2 block
Cc1oc(-c2ccc(-c3ccccc3)cc2)nc1CN(CCO)C(C)C | 32.5 | 37.2* | u | u | -6.0%
COc1ccc(-c2csc(C(C)(O)c3ccccc3)n2)cc1OC (stereo not given) | x | x | x | x | -4.5%
Cc1ccccc1OCCn1cc(/C=C(\C#N)C(=O)NCc2ccco2)c2ccccc21 | 39.7 | 10.7 | 18.8% | u | -1.6%
COc1ccc(NC(=O)c2cc(C3CC3)nc3c2c(C)nn3-c2ccc(C)cc2)cc1OC | x | x | 21.0%[46.1 µM] | x | x
CCN(CC(=O)Nc1ccc(C)c(S(=O)(=O)N2CCOCC2)c1)Cc1ccccc1 | x | x | u | -18.1% | 10.4%
COc1ccc2nc3oc(C(=O)N4CCCCC4)cc3cc2c1 | 75.5* | 30.3* | u | u | -12.8%
CCOc1ccc2nc(SCC(=O)NCc3ccc(OC)cc3)[nH]c2c1 | 63.4* | 21.2 | x | x | 0.1%
NCCc1c(-c2ccccc2)n(-c2ccccc2)c2ccccc12 | -19.5 | -4.6 | -28.4%[46.1 µM] | 12.6µM* | u
Cc1ccc2nc(C)c(C(=O)N/N=C/c3cccs3)n2c1 | 23.3 | 9.4 | u | -20.6% | 40.5%
O=S(=O)(CCSc1nc2ccccc2o1)c1nc2ccccc2s1 | -13.1 | -2.9 | u | u | 3.6%
COc1ccc(/C(C)=N/Nc2nc3ccccc3n3cnnc23)cc1OC | 40.2* | 19.1* | -27.5% | -20.5% | 58.0%
COc1ccc(NC(=O)c2oc3ccccc3c2NC(=O)Cc2cccs2)c(OC)c1 | x | x | u | -0.7%[46.1 µM] | x
COc1cc(/C=N/Nc2nc3ccccc3o2)cc(OC)c1O | 42.3 | 25.2 | 13.2% | -0.8% | 34.6%
Cc1nn(Cc2ccccc2Cl)c2sc(C(=O)NC(C)(C)C)cc12 | -13.9 | -4.3 | u | u | 4.7%
O=C(NCCC1=CCCCC1)c1ccc(F)cc1 | + | 39.1* | 10µM* | u | 2.1%
Clc1ccccc1OCCn1cnc2ccccc21 | 71.9* | 30.7* | 34.1%[14.3 µM] | 4.6% | -1.8%
COc1ccc(CNC(=O)c2cc(C)nn2-c2ccccc2)cc1 | 10.7 | -1.2 | x | x | 0.8%
CC1(C)CC(=O)C=C(c2cccc(O)c2)C1=O | x | x | x | x | -5.9%
O=C(Nc1nnc(COc2ccc(Cl)cc2)s1)c1cccs1 | -12.6 | -1.9 | 23.3% | 14.2% | 5.4%
CCn1c(C)nc2cc(C(=O)N/N=C/c3cccc(O)c3O)ccc21 | 67.2* | 31.4* | u | u | 2.7%
CCc1cccc2c(C(=O)COC(=O)c3ccc(O)cc3)c[nH]c12 | 53.1* | 36.9* | u | 2.1% | 17.4%
Cc1cc(C)n(-c2ccc(C(=O)N3CCc4ccccc43)cc2)n1 | 62.9* | 17.7* | 17.8% | -16.8% | -12.0%
Cc1cc(=O)n(CC(=O)Nc2ccc([N+](=O)[O-])cc2)c(-n2nc(C)cc2C)n1 | x | x | 15.1%[46.1 µM] | x | x
CCCCn1c(=N)n(CC(O)c2ccccc2)c2ccccc21 (stereo not given) | -14.3 | -1.0 | u | 13µM* | -11.7%
CN1CCN(CCCNC(=O)c2ccc3c(Cl)c4c(nc3c2)CCCC4)CC1 | -2.8 | -2.0 | x | x | -2.2%
SMILES | Shiga toxin inh | Cycloheximide cs | Lassa entry inh | MARV entry inh | AMA1 RON2 block
O=S(=O)(c1ccccc1)c1nnn2c1nc(NC1CCCCC1)c1sccc12 | x | x | 14.6%[46.1 µM] | x | x
CC(C)CN1CCC(Oc2cccc(C(=O)NCCc3ccccc3)c2)CC1 | 60.2* | 26.6* | 25.7% | -13.5% | 2.0%
CCCn1nnnc1NC(=O)c1cccs1 | -15.1 | -2.5 | -1.2% | 9.7% | -6.7%
COc1ccc2cc(-c3nc4ccc(C(=O)O)cc4[nH]3)c(=O)oc2c1 | x | x | 10µM* | x | x
Cc1cccc2sc(NC(=O)CCNS(=O)(=O)c3cccs3)nc12 | -5.9 | 0.9 | -11.4% | 0.2% | -5.8%
O=C(Nc1ccc(F)cc1)Nc1ccc(Cl)cn1 | 61.5* | 23.1* | 23.6%[14.3 µM] | u | 4.4%
Cc1ccc(C(c2sc3nc(-c4ccco4)nn3c2O)N2CCN(c3ccc(F)cc3)CC2)cc1 (stereo not given) | x | x | 9.2%[46.1 µM] | x | x
O=C(N/N=C/c1ccc(O)c2ncccc12)c1cccc(Br)c1 | 5.6 | 16.1 | u | 13µM* | -77.9%
Cc1ccc(N(C(=O)CNC(=O)c2ccco2)C(C(=O)NC2CCCCC2)c2cccnc2)cc1C (stereo not given) | -1.6 | -5.4 | -7.1% | -7.2%[46.1 µM] | 6.3%
CC(Sc1nnc(CN2CCCC2)n1Cc1ccccc1)C(=O)Nc1ccc(F)cc1Cl (stereo not given) | x | x | -24.8% | u | -20.3%
Cc1ccc(NC(=O)c2cc(-c3ccco3)on2)cc1C | 98.9* | 37.8* | u | 12.2% | -8.3%

From PubChem
